Reference: PubChem BioAssay (Tox21)
Where “and” joins values, the source holds several entries; their conditions need not be identical. Identical values can stand only once. Results filed as inconclusive are left out. Entries that show only a call come without a potency. Some compounds were tested as several samples or in several runs, with calls that do not always agree. Calls of active or inactive are those of the source. The call rests on the fitted dose curve; in most records, active means well fitted curve in the direction sought with a large enough effect in the repeat runs; inconclusive means weak or mixed curves; inactive means no such curve, though single readings can be large; an effect the other way counts as inactive or inconclusive.

What follows are compounds tested against Voltage-gated inwardly rectifying potassium channel KCNH2 (Homo sapiens) (UniProt Q12809) (assay: Human Ether-a-go-go-Related Gene (hERG) channel small molecule antagonists: fluorescence cell-based qHTS assay (AID 1671200;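 on activity change, negative = inhibition: hERG-expressing U2OS cells given a thallium stimulus after FluxOR II dye loading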)). Conditions: hERG-U2OS cells, FluxOR thallium flux fluorescence; series mostly up to 76.8 µM; activity change, negative = inhibition: at the top concentration.
How it was run: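 Cell line hERG-U2OS; dye FluxOR II, 1 h RT dark; Tl+ stimulus; ex 480/em 540 nm, read each second for 2 min.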
Further: nearly all actives have a fitted effect of over 50% in size.
Potency means the concentration at half of the fitted maximal effect.

Chain of Voltage-gated inwardly rectifying potassium channel KCNH2 (Homo sapiens) (Q12809 whole entry, looked up): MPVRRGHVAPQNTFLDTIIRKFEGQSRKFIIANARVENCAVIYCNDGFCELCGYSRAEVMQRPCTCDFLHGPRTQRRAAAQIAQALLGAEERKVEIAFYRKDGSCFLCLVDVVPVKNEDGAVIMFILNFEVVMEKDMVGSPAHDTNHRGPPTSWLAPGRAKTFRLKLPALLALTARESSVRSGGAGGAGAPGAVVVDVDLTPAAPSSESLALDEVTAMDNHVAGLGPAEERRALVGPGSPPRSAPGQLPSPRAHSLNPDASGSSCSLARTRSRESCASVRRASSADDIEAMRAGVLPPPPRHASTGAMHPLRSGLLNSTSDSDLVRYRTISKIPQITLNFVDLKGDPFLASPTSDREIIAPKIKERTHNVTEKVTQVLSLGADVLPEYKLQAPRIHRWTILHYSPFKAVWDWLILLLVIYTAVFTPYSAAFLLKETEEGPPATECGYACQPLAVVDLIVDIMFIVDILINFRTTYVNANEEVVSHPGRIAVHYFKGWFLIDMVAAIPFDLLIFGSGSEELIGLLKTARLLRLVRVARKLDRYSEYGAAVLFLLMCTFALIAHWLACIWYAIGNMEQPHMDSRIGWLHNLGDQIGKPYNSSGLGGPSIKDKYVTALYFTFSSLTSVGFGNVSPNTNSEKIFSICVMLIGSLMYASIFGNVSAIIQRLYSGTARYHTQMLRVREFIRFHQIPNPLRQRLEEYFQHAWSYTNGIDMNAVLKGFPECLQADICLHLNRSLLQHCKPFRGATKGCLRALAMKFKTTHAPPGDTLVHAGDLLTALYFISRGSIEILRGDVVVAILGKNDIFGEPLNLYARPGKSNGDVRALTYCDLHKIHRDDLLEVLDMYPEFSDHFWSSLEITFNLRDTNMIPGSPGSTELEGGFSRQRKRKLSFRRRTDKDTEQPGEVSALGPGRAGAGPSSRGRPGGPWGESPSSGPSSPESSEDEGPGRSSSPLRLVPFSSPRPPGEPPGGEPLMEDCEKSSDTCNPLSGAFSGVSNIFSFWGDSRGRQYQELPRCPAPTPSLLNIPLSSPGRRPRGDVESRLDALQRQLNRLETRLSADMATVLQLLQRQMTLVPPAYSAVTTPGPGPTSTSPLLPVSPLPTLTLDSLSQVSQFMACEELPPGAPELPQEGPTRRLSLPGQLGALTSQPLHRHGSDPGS

Row | Structure (SMILES) | Potency | activity change, negative = inhibition
1 | [O-]/[N+](=N\O)c1ccccc1 | inactive | 
2 | CNC[C@H](O)c1ccc(O)c(O)c1 | inactive | 
3 | COc1ccc(-c2coc3cc(O)cc(O)c3c2=O)cc1 | inactive | 
4 | CC/C(=C(/CC)c1ccc(O)cc1)c1ccc(O)cc1 | inactive | 
5 | CCC/C=C/C=O | inactive | 
6 | OCCNCCO | inactive | 
7 | NCCS(=O)(=O)O | inactive | 
8 | c1ccc2cc3ccccc3cc2c1 | inactive | 
9 | CCCCCCOCCOCCO | inactive | 
10 | CC1(C)C(C=C(Cl)Cl)C1C(=O)OCc1cccc(Oc2ccccc2)c1 (configuration not stated) |  | -24.4% (inactive)
11 | C=CC(C)(O)CCC=C(C)C (configuration not stated) | inactive | 
12 | Cc1cccc(Nc2ccccc2C(=O)O)c1C |  | -3.35% (inactive)
13 | CC(C)=CCO | inactive | 
14 | NC[C@H](O)c1ccc(O)c(O)c1 | inactive | 
15 | O=C(O)CCCCCCCCCCCC(=O)O | inactive | 
16 | CCCCCCCCCCCCCO | inactive | 
17 | C=C[C@@]1(C)CC(=O)[C@]2(O)[C@@]3(C)[C@@H](O)CCC(C)(C)[C@@H]3[C@H](O)[C@H](OC(C)=O)[C@@]2(C)O1 | inactive | 

Row | Structure (SMILES) | Potency | activity change, negative = inhibition
18 | CC(C)(Oc1ccc(Cl)cc1)C(=O)O |  | 2.18% (inactive)
19 | CN(Cc1cnc2nc(N)nc(N)c2n1)c1ccc(C(=O)N[C@@H](CCC(=O)O)C(=O)O)cc1 | inactive | 
20 | CC(C)(C)c1cccc(C(C)(C)C)c1O | 24 µM (active) | 
21 | O=C1OC2(c3ccccc31)c1cc(I)c(O)c(I)c1Oc1c2cc(I)c(O)c1I | inactive | 
22 | Nc1ccc(O)c(N)c1 |  | 13.4% (inactive)
23 | COc1ccc(C(=O)c2ccccc2O)c(O)c1 | inactive | 
24 | CC(C)[N+](C)(CCOC(=O)C1c2ccccc2Oc2ccccc21)C(C)C | inactive | 
25 | CC(=O)[C@H]1CC[C@H]2[C@@H]3CC=C4C[C@@H](O)CC[C@]4(C)[C@H]3CC[C@]12C | inactive | 
26 | O=S1(=O)CCCO1 | inactive | 
27 | CN1CCOCC1 | inactive | 
28 | CN(C)/N=N/c1nc[nH]c1C(N)=O | inactive | 
29 | NCCN | inactive | 
30 | CCC(Cc1c(I)cc(I)c(N)c1I)C(=O)O (configuration not stated) | inactive | 
31 | c1ccc2ncccc2c1 | inactive | 
32 | [Na+] | inactive | 
33 | COC(=O)c1ccc(C)cc1 | inactive | 
34 | C[C@]12C=CC(=O)C=C1CC[C@H]1[C@@H]3C[C@@H](O)[C@](O)(C(=O)CO)[C@@]3(C)C[C@H](O)[C@@]12F | inactive | 

What follows are compounds tested against Cytochrome P450 3A4 (Homo sapiens) (UniProt P08684) (assay: Cytochrome P450 Family 3 Subfamily A Member 4 (CYP3A4) small molecule antagonists: luciferase reporter qHTS assay (AID 1671201)). Conditions: P450-Glo CYP3A4 enzyme, luciferin luminescence, 1 h; series mostly up to 115 µM; activity change, negative = inhibition: at the top concentration.
How it was run: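 Room-temperature assay throughout: 10 min compound–enzyme/substrate preincubation, 1 h reaction after NADPH regeneration solution, 20 min detection. Luciferin formed from proluciferin substrate is quantified by luminescence.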

Chain of Cytochrome P450 3A4 (Homo sapiens) (P08684 whole entry, looked up): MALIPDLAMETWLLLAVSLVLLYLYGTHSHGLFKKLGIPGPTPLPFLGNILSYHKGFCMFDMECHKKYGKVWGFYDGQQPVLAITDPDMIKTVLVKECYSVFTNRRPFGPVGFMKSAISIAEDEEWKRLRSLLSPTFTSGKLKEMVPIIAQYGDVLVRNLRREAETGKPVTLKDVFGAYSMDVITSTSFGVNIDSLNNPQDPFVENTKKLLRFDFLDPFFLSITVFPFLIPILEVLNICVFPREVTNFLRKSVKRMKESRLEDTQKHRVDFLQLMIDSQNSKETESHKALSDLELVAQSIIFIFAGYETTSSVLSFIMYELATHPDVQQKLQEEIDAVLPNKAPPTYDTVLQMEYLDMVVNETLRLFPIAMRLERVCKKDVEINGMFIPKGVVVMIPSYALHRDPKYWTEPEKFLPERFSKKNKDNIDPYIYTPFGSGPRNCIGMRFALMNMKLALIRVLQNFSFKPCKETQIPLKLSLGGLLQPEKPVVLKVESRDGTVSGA

Row | Structure (SMILES) | Potency | activity change, negative = inhibition
35 | [O-]/[N+](=N\O)c1ccccc1 | inactive | 
36 | C[C@]12CC[C@@H]3c4ccc(O)cc4CC[C@H]3[C@@H]1CC[C@H]2O |  | -5.15% (inactive)
37 | COc1ccc(-c2coc3cc(O)cc(O)c3c2=O)cc1 | 20.2 µM (active) and 35.6 µM (active) | 
38 | CCC/C=C/C=O |  | 5.02% (inactive)
39 | OCCNCCO | inactive | 
40 | c1ccc2cc3ccccc3cc2c1 | inactive | 
41 | CC1(C)C(C=C(Cl)Cl)C1C(=O)OCc1cccc(Oc2ccccc2)c1 (configuration not stated) | inactive | 
42 | C=CC(C)(O)CCC=C(C)C (configuration not stated) |  | -3.99% (inactive)
43 | C[C@]12CC[C@@H]3c4ccc(O)cc4CC[C@H]3[C@@H]1CC[C@@H]2O | inactive | 
44 | Cc1cccc(Nc2ccccc2C(=O)O)c1C | inactive | 
45 | CC(C)=CCO | inactive | 
46 | NC[C@H](O)c1ccc(O)c(O)c1 |  | 0.157% [at 52.9 µM] (inactive)
47 | O=C(O)CCCCCCCCCCCC(=O)O | inactive | 
48 | CCCCCCCCCCCCCO | inactive | 
49 | CN(Cc1cnc2nc(N)nc(N)c2n1)c1ccc(C(=O)N[C@@H](CCC(=O)O)C(=O)O)cc1 | inactive | 
50 | CC(C)(C)c1cccc(C(C)(C)C)c1O | inactive | 
51 | Nc1ccc(O)c(N)c1 | 63.3 µM (active) | 
52 | COC(=O)C(C)Oc1ccc(Oc2ncc(C(F)(F)F)cc2Cl)cc1 (configuration not stated) |  | 33.2% (inactive)
53 | CC(C)[N+](C)(CCOC(=O)C1c2ccccc2Oc2ccccc21)C(C)C | inactive | 
54 | CC(=O)[C@H]1CC[C@H]2[C@@H]3CC=C4C[C@@H](O)CC[C@]4(C)[C@H]3CC[C@]12C | inactive | 
55 | O=S1(=O)CCCO1 | inactive | 
56 | CN(C)/N=N/c1nc[nH]c1C(N)=O | inactive | 
57 | NCCN | 81.2 µM (active) and inactive | 
58 | CCC(Cc1c(I)cc(I)c(N)c1I)C(=O)O (configuration not stated) | inactive | 
59 | c1ccc2ncccc2c1 | inactive | 
60 | [Na+] | inactive | 
61 | COC(=O)c1ccc(C)cc1 | inactive | 
62 | C[C@]12C=CC(=O)C=C1CC[C@H]1[C@@H]3C[C@@H](O)[C@](O)(C(=O)CO)[C@@]3(C)C[C@H](O)[C@@]12F |  | -18.2% [at 52.9 µM] (inactive)
